Laboratory results reported in PubChem BioAssay.
Results filed as inconclusive are left out. The source made the active and inactive calls.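 The calls were made as follows, unless noted: active = viability at or under a set limit in both replicates, limit being median viability minus 3 SD (cut at about 48% in these data, passing the limit was not always enough); inconclusive = at or under the limit in just one replicate; inactive = at or above the limit in both replicates.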

What was measured:
[1] = reducers of endogenous Her2 protein level, primary screen, SKBR3 breast tumor cells, AlphaScreen, ATP viability (AID 461;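 active = Her2 level under about 52% in both replicate screens, with viability over 70% of control, limit read from the data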;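 as to Her2 level: lower value means less Her2 protein in the cells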;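 as to viability: percent of carrier control wells set as 100% viability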); conditions: 18-24 h, measured here: SKBR3 viability, ATP luminescence, at 10 µM
[2] = biological target: Receptor tyrosine-protein kinase erbB-2 (Homo sapiens) (UniProt P04626); assay: as above; conditions: 18-24 h, at 10 µM, stronger effect = lower value
Sequence of Receptor tyrosine-protein kinase erbB-2 (Homo sapiens) (P04626 whole entry, looked up): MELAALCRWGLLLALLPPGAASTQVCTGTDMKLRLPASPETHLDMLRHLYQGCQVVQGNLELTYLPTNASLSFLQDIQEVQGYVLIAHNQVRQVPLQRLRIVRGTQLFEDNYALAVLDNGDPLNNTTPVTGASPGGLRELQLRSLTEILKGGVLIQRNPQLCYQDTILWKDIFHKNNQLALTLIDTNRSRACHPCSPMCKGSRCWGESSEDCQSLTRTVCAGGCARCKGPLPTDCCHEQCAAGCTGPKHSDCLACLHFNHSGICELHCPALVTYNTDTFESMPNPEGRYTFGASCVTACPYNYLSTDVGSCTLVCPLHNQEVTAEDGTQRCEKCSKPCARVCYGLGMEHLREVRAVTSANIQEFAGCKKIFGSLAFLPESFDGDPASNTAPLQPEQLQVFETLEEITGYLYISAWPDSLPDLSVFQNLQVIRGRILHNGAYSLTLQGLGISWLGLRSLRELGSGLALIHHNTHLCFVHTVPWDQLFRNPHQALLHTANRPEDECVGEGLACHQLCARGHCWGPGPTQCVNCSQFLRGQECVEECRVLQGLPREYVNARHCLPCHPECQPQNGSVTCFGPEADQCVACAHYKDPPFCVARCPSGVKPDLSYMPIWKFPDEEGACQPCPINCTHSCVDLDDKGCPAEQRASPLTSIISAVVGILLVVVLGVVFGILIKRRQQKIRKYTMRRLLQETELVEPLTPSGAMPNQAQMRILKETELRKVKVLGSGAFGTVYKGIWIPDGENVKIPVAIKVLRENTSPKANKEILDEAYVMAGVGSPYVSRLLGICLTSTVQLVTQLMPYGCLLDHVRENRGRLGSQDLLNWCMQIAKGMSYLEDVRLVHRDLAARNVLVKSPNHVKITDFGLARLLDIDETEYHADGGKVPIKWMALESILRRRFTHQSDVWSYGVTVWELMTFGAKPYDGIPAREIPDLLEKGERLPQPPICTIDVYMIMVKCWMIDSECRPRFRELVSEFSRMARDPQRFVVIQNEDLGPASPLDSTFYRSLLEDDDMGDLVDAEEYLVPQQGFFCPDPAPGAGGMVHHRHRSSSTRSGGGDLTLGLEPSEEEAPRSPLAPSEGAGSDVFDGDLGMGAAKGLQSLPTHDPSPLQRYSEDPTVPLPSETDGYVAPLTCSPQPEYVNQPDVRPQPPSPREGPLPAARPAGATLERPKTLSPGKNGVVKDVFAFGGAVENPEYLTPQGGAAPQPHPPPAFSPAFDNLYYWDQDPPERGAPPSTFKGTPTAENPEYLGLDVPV

[3] = SK-BR-3 cell growth inhibitors, pilot screen, 24 h, human (AID 572;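 active = viability at or below 10% of carrier control in both of two separate runs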;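 also: compound exposure lasted between 18 and 24 h rather than exactly 24 h; 100% = carrier-treated control wells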); conditions: SK-BR-3 viability, CellTiter-Glo luminescence, at 10 µM, stronger effect = lower value
[4] = HUVEC growth inhibition – cell-based, human, primary screen (AID 575;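 active = viability at or below 30% in both replicate assays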;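 also: 100% = median of untreated cell wells with 0.1% DMSO on each plate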); conditions: HUVEC proliferation, CellTiter-Glo luminescence, 72 h; at 10 µM; stronger effect = lower value
[5] = growth inhibitors of H69AR lung tumor, primary screen, human, duplicate replicates (AID 580); conditions: H69AR lung tumor cells viability, ATP luminescence, 72 h; at 10 µM; stronger effect = lower value;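 also: 100% = mean luminescence of untreated wells and 0% = no signal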
[6] = reversal of MRP1-mediated doxorubicin resistance, pilot screen, H69AR cells, doxorubicin co-treatment (AID 601;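 active = viability loss from added drug above about 55%, and viability with drug at most 40%, in both replicates, limit read from the data, passing the limit was not always enough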); conditions: CellTiter-Glo, 72 h, at 10 µM; for differential viability (reversal): stronger effect = higher value
[7] = 384-well plate pilot, post-Golgi transport modulator project, inhibition of yeast transport mutant growth (AID 636; in the data active = inhibition above about 31%); conditions: absorbance 615 nm, about 18 h, stronger effect = higher value
[8] = growth suppression of yeast trafficking mutant, preliminary HTS, modulators of trafficking downstream of Golgi apparatus project, 1536-format plate, OD 615 nm (AID 637; in the data active = inhibition above about 30%); conditions: yeast transport mutant growth, absorbance 615 nm, 18 h; stronger effect = higher value
[9] = OD615 S. cerevisiae growth inhibition, permissive medium, pilot counter-assay, permissive growth control for S. cerevisiae lifespan shortening project (AID 705;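 active = growth inhibition above 25% in both replicates, a cutoff set 3 SD above the mean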); conditions: OD615, 24 h, at 10 µM, stronger effect = higher value
[10] = Restrictive medium S. cerevisiae growth inhibition, OD615, pilot screen of yeast lifespan reduction project, restrictive growth control (AID 706;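 active = growth inhibition above a set limit, 3 SD over mean compound inhibition, in both replicates, cut at about 43% in these data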;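 also: modified DeaD lifespan yeast strain shifted to restrictive glucose medium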); conditions: OD615, 48 h, at 10 µM, stronger effect = higher value
[11] = viability gain of MRP-1-high H69AR cells under doxorubicin, pilot screen, MRP-1 activator project, CellTiter-Glo, duplicate (AID 807;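 active = viability increase at or above a cutoff of the median across tested compounds plus 3 SD, cut at about 8.5% in these data, passing the limit was not always enough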;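 also: compound pretreatment 18-22 h then 72 h combined with doxorubicin; 0% = doxorubicin alone and 100% = vehicle without doxorubicin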); conditions: H69AR viability with doxorubicin, CellTiter-Glo luminescence; at 10 µM; stronger effect = higher value
[12] = growth suppression of beta-catenin knockout HCT116, pilot screen, human colon tumor cells (AID 823;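 active = cell viability at or below a set limit in both duplicate runs, the limit being the all-compound median minus 4 SD, cut at about 23% in these data, passing the limit was not always enough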;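 also: 0% = wells killed by 20 µM Hyamine and 100% = untreated DMSO cell wells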); conditions: CellTiter-Glo, 60 h, at 10 µM, stronger effect = lower value
[13] = growth suppression of PTEN-deleted HCT116, pilot screen, cell-based, HCT116 clonal line, CellTiter-Glo (AID 824;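 active = viability at or below 27.92% in each of two runs, the all-compound median minus 4 SD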;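 also: 0% = 20 µM Hyamine control and 100% = vehicle cell control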); conditions: 60 h, at 10 µM, stronger effect = lower value
[14] = inhibitors of the yeast RAM network, pilot screen, dse1pr::URA3 reporter, 5-FOA selection (AID 869;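 active = inhibition over a set limit, the all-compound mean plus 3 SD, in both replicate runs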;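 also: 0% = DMSO wells with no growth and 100% = 10 µM 1-NA-PP1 with full growth; RAM network block rescues cells from 5-FOA so hits raise OD615 growth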); conditions: S. cerevisiae dse1pr::URA3 5-FOA growth, OD615, 2 d; at 10 µM; stronger effect = higher value; strain carries analog-sensitive mutant Cbk1 kinase
[15] = RAM signaling pathway blockade in yeast – S. cerevisiae, Pdr1DBD-CYC8 efflux-inhibited sensitized strain, primary screen (AID 1298;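 active = RAM network inhibition above 8.4% in each of two replicates, 3 SD over the compound average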;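 also: 0% = DMSO untreated cells without growth and 100% = 10 µM 1-NA-PP1 full growth; higher means more yeast growth rescued from 5-FOA killing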); conditions: S. cerevisiae cbk1-as DSE1-URA3 strain, 5-FOA growth OD615, 2 d; at 50 µM; stronger effect = higher value
[16] = H69AR cells + 2 uM doxorubicin, measured here: viability with 2 uM doxorubicin, stronger effect = lower value
[17] = H69AR cells, compound alone cytotoxicity

CCOC(=O)Cc1ccc(NS(=O)(=O)c2ccc(SC)cc2)cc1
86.7%: viability [6, 17]
inactive: Her2 level [2] 88% | viability [3] 89% | viability [4] 67.9% | viability [5] 86.7% | differential viability (reversal) ([6]; H69AR cells + 2 uM doxorubicin) 3.83% | inhibition [7] -5.54% | inhibition [8] -5.08% | growth inhibition [9] 6.06% | growth inhibition [10] -1.98% | viability increase [11] -4.85% | viability [12] 94.4% | viability [13] 88.1% | inhibition [14] 0.825% | RAM network inhibition [15] 2.83%
89%: viability [1]
82.8%: viability [6, 16]

COc1ccc(CCNc2oc(COc3ccccc3Cl)nc2C#N)cc1OC
inactive: Her2 level [2] 87% | viability [3] 90% | viability [4] 56.8% | viability [5] 92.2% | differential viability (reversal) ([6]; H69AR cells + 2 uM doxorubicin) -4.1% | inhibition [7] -1.6% | inhibition [8] -1.83% | growth inhibition [9] -10% | growth inhibition [10] -0.295% | viability increase [11] -1.73% | viability [12] 88.5% | viability [13] 73.2% | inhibition [14] 1.5% | RAM network inhibition [15] 2.3%
90%: viability [1]
96.3%: viability [6, 16]
92.2%: viability [6, 17]

CC(=O)C1=C(N2CCCCC2)CCC1=O
inactive: Her2 level [2] 101% | viability [3] 86% | viability [4] 109% | viability [5] 98.3% | differential viability (reversal) ([6]; H69AR cells + 2 uM doxorubicin) 11.5% | inhibition [7] -5.81% | inhibition [8] 5.33% | growth inhibition [9] 2.54% | growth inhibition [10] 4.54% | viability increase [11] -2.01% | viability [12] 94.5% | viability [13] 94.7% | RAM network inhibition [15] 0.55%
98.3%: viability [6, 17]
86.8%: viability [6, 16]
86%: viability [1]

CCOC(=O)Nc1ccc2c(c1)N(C(=O)OCCN(C)C)c1ccccc1CC2
90.2%: viability [6, 17]
77.7%: viability [6, 16]
94.5%: viability [1]
inactive: Her2 level [2] 100% | viability [3] 94.5% | viability [4] 77.5% | viability [5] 90.2% | differential viability (reversal) ([6]; H69AR cells + 2 uM doxorubicin) 12.4% | inhibition [7] -7.07% | inhibition [8] -9.02% | growth inhibition [9] -10.3% | growth inhibition [10] -0.265% | viability increase [11] -4.23% | viability [12] 73.5% | viability [13] 78.8% | inhibition [14] 1.89% | RAM network inhibition [15] 2.2%

O=C(Nc1nnc(N2CCCCCC2)s1)c1cc(-c2ccc(Br)cc2)on1
99.6%: viability [6, 17]
86.4%: viability [6, 16]
97%: viability [1]
inactive: Her2 level [2] 106% | viability [3] 97% | viability [4] 99.2% | viability [5] 99.6% | differential viability (reversal) ([6]; H69AR cells + 2 uM doxorubicin) 13.1% | inhibition [7] -5.13% | inhibition [8] 3.67% | growth inhibition [9] -14.6% | growth inhibition [10] -7.24% | viability increase [11] 2.89% | viability [12] 99.1% | viability [13] 95.2% | inhibition [14] 1.98% | RAM network inhibition [15] 9.45%
